High-throughput results: PubChem, National Center for Advancing Translational Sciences (NCATS)
This is a sample that favours compounds with a hit; in the whole collection about 9.4% have one here.
Pf growth 48h – P. falciparum growth inhibition at 48 hours (one generation) | P. falciparum luciferase growth in erythrocytes, 48 h | Potency, µM (titrated, usually from 28.7 µM), inactives show at the highest dose activity change, negative = inhibition, hits mostly inhibitors | actives 5.9% (n = 310,000) | AID 504832; further: on the % scale 0 is the no-effect control and ±100 the full control effect
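Here the parasites carry a stable luciferase gene and grow inside erythrocytes in Albumax-based RPMI medium with compound for one erythrocytic cycle. Activity is scored as loss of luminescent signal.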
AMA1-RON2 inh – inhibitors of Plasmodium falciparum AMA1-RON2 interaction | actives 0.2% (n = 360,000) | Potency, µM (doses to about 58.2 µM), for the others: at the top dose activity change, negative = inhibition, hits mostly inhibitors | AID 720542 | AlphaScreen AMA1-biotinylated RON2 peptide binding;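 further: 0% = vehicle wells and -100% = peptide control; nearly all actives have a fitted effect of over 45% in size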
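AMA1 (3D7) with his tag at 25 nM final met compounds first, then biotinylated RON2 peptide at 25 nM; detection used donor plus acceptor beads, 10 µg/mL apiece, read by AlphaScreen after 30 min at room temperature.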
Pf growth 96h – inhibits malaria parasite growth, 96 h; P. falciparum luciferase reporter growth, 96 h; Potency, µM (top dose mostly 28.7 µM), without a hit: at the highest dose activity change, negative = inhibition, most hits filed as inhibitors; actives 6.9% (n = 320,000); further: on the % scale 0 is the no-effect control and ±100 the full control effect
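Parasite growth measured via integrated firefly luciferase reporter in P. falciparum. Infected erythrocytes at 2% hematocrit, 0.05% parasitemia final were treated 96 hours at 37 C under 5% CO2, and luminescence was read.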
SARS PLP yeast – blocks SARS-CoV papain-like protease in a yeast assay. actives 0.19% (n = 330,000). S. cerevisiae expressing SARS-CoV PLpro, growth rescue. Potency, µM (doses to about 32.9 µM), without a hit: at the top dose activity, positive = growth rescue, hits mostly activators; calls by dose curve; further: 0% is about no effect; nearly all actives have a fitted effect of over 55% in size
Starred values were filed as active, the others as inactive; ? = inconclusive; . = no result shown; [ ] = dose if it differs, or a comment. Unless noted, the call rests on the fitted dose curve; in most records, active means well fitted curve in the direction sought with a large enough effect; inconclusive means small, poorly fitted or top-dose-only effect, or another doubt; inactive means no such curve, though single readings can be large; an effect the other way counts as inactive or inconclusive. Potency means the concentration at half of the fitted maximal effect.

SMILES	Pf growth 48h	AMA1-RON2 inh	Pf growth 96h	SARS PLP yeast
CC1CC(=O)NC(=O)N1Cc1ccccc1 (stereo not drawn)	.	-10.9%	.	.
Cn1c(=O)c(C(=O)COC(=O)c2cc(-c3ccco3)nc3ccccc23)c(N)n(Cc2ccccc2)c1=O	5.22µM*	.	6.57µM*	0.1%
COc1ccccc1-c1cc(C(=O)N/N=C\c2cn(C)nc2C)c2ccccc2n1	?	4.2%	?	-7.1%
Fc1ccc(OCCCCCn2ccnc2)cc1	-24.1%	2.5%	4.15µM*	-1.1%
CCC(=O)N(C)CCc1cc2c(c(OC)c1/C=N/NS(=O)(=O)c1ccc(C)cc1)OCO2	6.8%	0.0%	22.0%	2.7%
CCOc1ccc(-c2nc(S(=O)(=O)c3ccccc3)c(N3CCC(C(N)=O)CC3)o2)cc1	?	-0.6%	14.7µM*	7.3%
CC(C)Cn1c2c(c(=O)[nH]c1=O)C(C(F)(F)F)(C(F)(F)F)N=C(CCC1CCCCC1)N2	9.28µM*	13.9%	0.0%	2.2%
CC(=O)NCC(=O)Nc1ccc(Br)cc1C(=O)c1ccccc1	11.7%	?	1.2%	0.1%
Cc1cc(C)nc(N/N=C/C(Cl)=C/c2ccccc2)n1	.	38.6%	3.7µM*	9.4%
OCCN1CCN(c2ncnc3scc(-c4ccc(F)cc4)c23)CC1	-10.1%	0.0%	-28.3%	-1.1%
Cn1c(SCC(=O)N2CCN(c3ccccc3)CC2)nnc1-c1c[nH]c2ccccc12	.	-10.6%	7.38µM*	-3.4%
S=c1[nH]cc2cnccn12	.	108.4%	.	.
Cc1ccc(C(=O)N2CCC3(CC2)Oc2ccc(Cl)cc2C(=O)C32CC(c3cccnc3)=NO2)s1 (stereo not drawn)	?	-1.7%	13.1µM*	-1.7%
O=C(N/N=C\c1cccnc1)c1ccc(Cl)s1	4.4%	2.9%	?	-1.5%
O=C(CCN1C(=O)/C(=C\c2ccccc2)SC1=S)N1CCOCC1	11.7µM*	-11.7%	-14.5%	4.1%
O=C(Nc1cccc2c1CCCC2)c1cc(C2CCCCN2S(=O)(=O)c2cccs2)on1 (stereo not drawn)	.	3.8%	.	.
CC1CN=C(Nc2cccc(S(=O)(=O)N(C)C)c2)S1 (stereo not drawn)	-16.2%	-4.0%	19.2%	-4.7%
Nn1c(SCC(=O)N2CCCC2)nnc1C1CCCCC1	.	-7.4%	.	.
CCN1CCN(c2oc(-c3ccccc3)nc2S(=O)(=O)c2ccc(C)cc2)CC1	13.1µM*	-17.9%	11.7µM*	0.2%
COC(=O)C1=C(c2ccc(C(C)=O)cc2)C[C@@H]2CC[C@H]1N2C(=O)NCc1ccc2c(c1)OCO2	11.7µM*	12.1%	3.29µM*	-11.1%
COc1ccc(CCN(C)C2CCCN(C(=O)Cn3cccn3)C2)cc1OC (stereo not drawn)	-5.9%	0.0%	-7.5%	1.8%
O=S(=O)(N1CCCCC1)n1c(Cc2ccccc2)nc2ccccc21	11.7µM*	16.2%	.	-12.1%
COc1ccccc1N(CC1CO1)S(=O)(=O)c1ccccc1 (stereo not drawn)	8.1%	-8.5%	?	1.2%
CCN(CC)S(=O)(=O)c1ccc(C(=O)NCCN(C)C)cc1	-6.6%	-14.3%	33.8%	0.3%
COC(=O)C1=C(c2ccccc2)C[C@@H]2CC[C@H]1N2C(=O)NCc1ccc(C(F)(F)F)cc1	.	-3.9%	.	.
SMILES	Pf growth 48h	AMA1-RON2 inh	Pf growth 96h	SARS PLP yeast
CSc1ncc(C(=O)Nc2ccccc2C)c(C)n1	10.2%	1.7%	-17.4%	0.0%
O=S(=O)(Nc1cccc(C(F)(F)F)c1)c1cnc[nH]1	11.7%	1.5%	10.4µM*	1.5%
COc1ccc(C)cc1Nc1nc(-c2c[nH]c3ccccc23)cs1	?	8.1%	2.08µM*	-14.2%
CCN1C(=O)[C@H]2[C@@H](c3ccc(-c4ccc(C(C)=O)cc4)c(OC)c3)N3CCCC[C@@]3(C(=O)OC)[C@H]2C1=O	.	-1.4%	.	-26.9%
COc1ccc(C(=S)N(C)C)cc1OC	14.7%	-3.8%	8.28µM*	2.2%
N#Cc1cc2sc3nc4ccccc4n3c2cc1C#N	-1.2%	.	.	1.8%
COC(=O)C1=C(c2cccc(OCc3ccccc3)c2)C[C@@H]2CC[C@H]1N2C(=O)NCc1ccccc1C(F)(F)F	4.15µM*	0.0%	?	-3.0%
CCOC(=O)C1CCN(C(=O)/C(=C/c2ccccc2)NC(=O)c2ccccc2)CC1	15.0%	16.9%	?	5.0%
CC(C)Cn1c(N)c(C(=O)COC(=O)c2cc(-c3ccco3)nc3ccccc23)c(=O)n(C)c1=O	9.28µM*	-3.8%	-5.7%[5.75 µM]	0.2%
O=C(NCCCCNC(=O)C1CCCC1)C1CCCC1	-14.1%	-3.8%	31.1%	1.6%
CCOC(=O)C1CCN(C(=O)CCc2c(C)nc3ncnn3c2C)CC1	.	-16.8%	14.7µM*	-6.2%
Cc1onc(-c2c(Cl)cccc2Cl)c1C(=O)NCc1ccccn1	-17.8%	-7.8%	2.08µM*	1.8%
Cc1ccc(NC(=O)Cn2nc(C)c3ccccc3c2=O)cc1	18.9%	-0.3%	24.0%	-0.2%
COc1cc(-c2cc(C(=O)Nc3cc(S(=O)(=O)N4CCOCC4)ccc3O)c3ccccc3n2)cc(OC)c1OC	.	-6.3%	.	0.7%
COc1ccc(C(=O)Cn2c(NCCCO)nc3ccccc32)cc1	.	2.7%	.	.
CCOC(=O)c1ccccc1NC(=O)C=C(C)C	5.0%	20.2%	-7.6%	29.7%
CCc1nn(-c2cc(Oc3ccccc3)nc(-c3ccccc3)n2)c(N)c1C#N	4.6%	-11.2%	.	14.1%
CCCOc1cc(CN2CCCCC2)cc(C(C)=O)c1	8.1%	2.1%	9.28µM*	.
COc1ccc(CNCc2ccc(OC)c3ccccc23)cc1	1.1%	-17.8%	2.33µM*	1.6%
CC(C)Cn1c(N)c(C(=O)COC(=O)c2cc(C(F)(F)F)nc3ccccc23)c(=O)n(C)c1=O	?	2.7%	?	-15.2%
CCn1c(CSc2nnc(-c3cccnc3)n2-c2ccccc2C)nc2cc(C(=O)O)ccc21	-29.3%	.	123.4%	-6.9%
O=C(NCc1ccccn1)C1CCCN(S(=O)(=O)c2ccccc2)C1 (stereo not drawn)	4.6%	-0.8%	.	-3.3%
CCOC(=O)C1=C(C)N(CCCCCC(=O)O)C(=O)NC1c1ccccc1Cl (stereo not drawn)	4.3%	4.4%	-30.3%	8.1%
CC1CSc2n(-c3cccc(C(F)(F)F)c3)cc(-c3ccccc3)[n+]21 (stereo not drawn)	1.85µM*	-16.2%	?	0.1%
CN1CCN(C(=O)c2cnn3c(C(F)(F)F)cc(-c4cccs4)nc23)CC1	-13.5%	-4.7%[11.6 µM]	?	10.4%
Cn1c(SCC(=O)c2ccccc2)nnc1-c1ccc(O)cc1	.	3.1%	20.4%	-4.1%
